# Assay outcomes (PubChem BioAssay)
# SMN2 splice up – SMN2 splice variant enhancement | Potency, µM (highest dose often 46.1 µM), inactives show at the top dose activity change, positive = activation, most hits filed as activators | 2.8% of 210,000 active | HEK293 SMN2-luciferase splicing reporter, luminescence, 30-36 h; also: % of control where 0% means no effect; nearly all actives have a fitted effect of over 55% in size
#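 HEK293 cells carry an SMN2 […]–luciferase reporter in which exon 7 inclusion puts luciferase in frame. Cells were plated 10-12 h before compound addition, then incubated 30-36 h at 37C. ONE-Glo luminescence was read; sodium butyrate at 4.5 mM final served as control.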
# NPC1 promoter act – NPC1 promoter activation; Huh7 NPC1 promoter luciferase reporter, 24 h; Potency, µM (highest dose often 9.22 µM), inactives show at the highest dose activation, hits mostly activators; 2.4% of 320,000 active; also: % of control where 0% means no effect; nearly all actives have a fitted effect of over 60% in size
#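 Compounds in DMSO were transferred onto Huh7 NPC1-luciferase reporter cells pre-incubated 2 h; after 24 h at 37 °C, Amplite reagent was dispensed and luminescence recorded 10 min later.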
# KinaseGlo FLuc – counter-screen: inhibitors of Kinase-Glo firefly luciferase; Q27757; Kinase-Glo luciferase, ATP luminescence, 8 min; Potency, µM (titrated, usually from 38.3 µM), for inactives: at the highest dose activity change, negative = inhibition, most hits filed as inhibitors; 0.28% of 200,000 active; AID 1379; also: % is scaled to controls: 0 for no effect and ±100 for the full control effect; nearly all actives have a fitted effect of over 60% in size
#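 Compounds were added to a substrate mix at pH 7.2 (50 mM imidazole, 10 uM ATP, within the enzyme's linear range), followed by Kinase-Glo detection reagent; luminescence was measured after 8 minutes at ambient temperature.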
# FLuc modulator – counter-screen for miR-21 project: firefly luciferase inhibitors or activators | P08659 | Potency, µM (doses to about 57.5 µM), for inactives: at the top dose activity change, negative = inhibition, hits mostly inhibitors | AID 588342 | purified FLuc, Km substrates, luminescence inhibition | 6.9% of 360,000 active;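 also: plate controls were vehicle for no effect and reference inhibitor for full effect; nearly all actives have a fitted effect of over 55% in size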
# Target sequence (P08659 whole entry, looked up): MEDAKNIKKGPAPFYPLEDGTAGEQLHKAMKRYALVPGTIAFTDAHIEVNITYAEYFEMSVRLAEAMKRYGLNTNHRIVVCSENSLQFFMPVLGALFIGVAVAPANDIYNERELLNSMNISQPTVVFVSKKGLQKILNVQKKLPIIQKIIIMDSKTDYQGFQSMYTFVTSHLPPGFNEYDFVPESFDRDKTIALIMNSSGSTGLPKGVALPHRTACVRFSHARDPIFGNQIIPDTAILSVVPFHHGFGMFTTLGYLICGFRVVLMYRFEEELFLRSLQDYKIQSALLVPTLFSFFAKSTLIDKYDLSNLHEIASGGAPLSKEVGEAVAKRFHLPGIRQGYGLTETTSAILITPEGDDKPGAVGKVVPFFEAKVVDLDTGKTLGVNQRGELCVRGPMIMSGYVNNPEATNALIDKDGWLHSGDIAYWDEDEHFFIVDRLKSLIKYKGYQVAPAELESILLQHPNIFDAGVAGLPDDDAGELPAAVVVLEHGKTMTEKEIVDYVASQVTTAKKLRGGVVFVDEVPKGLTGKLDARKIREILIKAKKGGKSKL
#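 Purified P. pyralis luciferase (10nM final) with 10uM D-luciferin and 10uM ATP (Km levels) in 50mM Tris acetate pH 7.5, 10mM Mg acetate, 0.01% Tween-20, 0.05% BSA; qHTS 6-point titration, ~60 µM downward; luminescence read.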
# Rab9 prom act – activates the Rab9 promoter | Potency, µM (highest dose often 9.22 µM), without a hit: at the top dose activation, negative = inhibition, most hits filed as activators | 2.8% of 320,000 active | Huh7 Rab9 promoter-luciferase reporter, luminescence, 24 h; also: % of control where 0% means no effect; nearly all actives have a fitted effect of over 60% in size
#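 Luciferase signal after 10 min detection reagent at ambient indicates Rab9 promoter upregulation; stably transfected Huh7 cells were treated 24 h with compound in DMSO at 37 °C, 5% CO2.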
# ELG1 genotox – genotoxicity induction in ELG1-luciferase HEK293T cells | HEK293T ELG1-luciferase reporter, luminescence, 16 h | Potency, µM (series often up to 46 µM), for the others: top-dose activity change, positive = activation, actives largely listed as activators | 1.3% of 330,000 active | AID 504466; also: % of control where 0% means no effect; nearly all actives have a fitted effect of over 60% in size
#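 16 hr compound incubation (37 °C, 5% CO2) of HEK293T cells carrying luciferase-tagged ELG1; luciferase then measured by ONE-Glo luminescence after 30 min at RT.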
# The depositor's hits bear a star; ? = inconclusive; / = no result given; [ ] = dose if it differs, or a comment. An excerpt weighted towards active compounds, which were near 7.3% of everything screened. Calls follow the shape of the dose curve; as a rule, active = well fitted curve in the direction sought with a large enough effect; inconclusive = small, poorly fitted or top-dose-only effect, or another doubt; inactive = no such curve, though single readings can be large; an effect the other way counts as inactive or inconclusive. Potency is read from the fitted curve at half-maximal effect.
SMILES,SMN2 splice up,NPC1 promoter act,KinaseGlo FLuc,FLuc modulator,Rab9 prom act,ELG1 genotox
CN1C(=O)S/C(=C/c2cccnc2)C1=O,3%,-2%,3%,2%,3%,3%
COC(=O)c1ccc(CSc2nc3ccccc3o2)cc1,22µM*,1.6µM*,-7%,1.1µM*,0.89µM*,?
Fc1ccc(N2CCN(c3nc4ccccc4c4nc(-c5cccnc5)nn34)CC2)cc1,12%,/,/,-2%,/,/
O=C(Nc1ccc(N2CCCCC2)cc1)c1ccc(F)cc1F,/,0.32µM*,/,1.3µM*,0.35µM*,?
COc1ccc(/C=N/Nc2ncccc2[N+](=O)[O-])c(OC)c1,11µM*,?,11µM*,1.1µM*,3.5µM*,2.6µM*
COc1ccc(C(=O)Nc2cc(OC)c(Cl)cc2OC)cc1,16%,16%,-2%,21µM*,9%,1%
N/C(=N\OC(=O)c1ccccc1Cl)c1ccccn1,?,0.35µM*,11µM*,0.15µM*,0.63µM*,0.52µM*
O=C(O)C(=O)/C(=C\c1ccc(Cl)cc1)c1ccc2ccccc2n1,13µM*,6%,3%,?,23%,?
Cc1ccc2c(c1)C(c1ccccc1)N(C(=O)COc1ccc(Cl)cc1Cl)CC(=O)N2 (centres undefined),-2%,/,/,3%,/,/
CC(C)c1ccc2oc(-c3cccc(NC(=O)c4ccc5c(c4)OCCO5)c3)nc2c1,-3%,/,/,2.1µM*,/,/
O=C(NC(=S)N1CCOCC1)c1cn(-c2ccccc2)nc1-c1ccccc1,/,0%,/,17µM*,1%,-8%
Cc1cc(C)c(NC(=O)C2CCN(c3nn4c(=O)cc(C)nc4s3)CC2)c(C)c1,12%,/,/,-2%,/,/
N/C(=N\OC(=O)CCCOc1ccccc1)c1ccc(Br)cc1,23%,-1%,-2%,-1%,4%,2%
CC(C)(C)c1ccc(C(=O)Nc2ccc(NC(=O)c3ccc(Cl)c(Cl)c3)cc2)cc1,-8%,/,/,1%,/,/
Cn1c(COc2ccccc2)nnc1SCC(=O)Nc1ccc(N2CCOCC2)cc1,/,10%,/,?,2%,13%
Cc1ccc(-c2ccnc(-c3ccc(O)cc3)n2)cc1,19%,8%,-1%,21µM*,22%,?
O=C(c1ccc(Br)o1)N1CCCc2ccccc21,2%,0%,-2%,-2%,0%,1%
Cc1ccc(NC(=O)CN2CCCCCC2)cc1Br,-18%,7%,-4%,-9%,1%,4%
CC(=O)c1cccc2c(O)c(C3=Nc4ccccc4C3=O)[nH]c12,0.56µM*,2.8µM*,?,3.4µM*,0.63µM*,?
CC(OC(=O)c1ccc2c(c1)OCCO2)C(=O)c1ccccc1 (centres undefined),/,0.71µM*,/,0.85µM*,0.5µM*,?
CCOC(=O)c1cccc(NC(=O)CCc2c(C)nn(-c3ccc(N4CCCCC4)nn3)c2C)c1,/,/,/,11µM*,/,/
Nc1c(OCC(=O)O)ccc2cc(S(=O)(=O)O)ccc12,5%[9.22 µM],/,0%[7.66 µM],/,/,/
CCOC(=O)C(=CNc1nc(-c2ccc3ccccc3c2)cs1)C(=O)OCC,/,7%,/,-14%,17%,-1%
CCOc1ccccc1CNCc1cccn1-c1nnc(N2CCN(c3ccccc3)CC2)s1,/,/,/,-2%,/,/
COc1ccc(CNCCCSc2nnnn2C)c(OC)c1,/,/,/,4%,/,/
O=C(N/N=C/c1ccccn1)c1cc(-c2ccccc2Cl)n[nH]1,-13%,3%,0%,24µM*,-2%,8%
COc1ccc(-c2cc(C(=O)OCC(=O)NC(C)C)c3ccccc3n2)cc1,2%,13%,-4%,6.7µM*,20%,5%
CCOc1nc(NC(=O)NS(=O)(=O)Oc2cccc(F)c2)nc(-c2ccccc2)n1,-7%,/,/,?,/,/
O=C(c1csnn1)N1CCC2(CCCN(c3ccccn3)C2)CC1,-2%,/,-1%,/,/,/
